Measurements from ChEMBL document CHEMBL2218924, “A broad activity screen in support of a chemogenomic map for kinase signalling research and drug discovery” (Biochem J, 2013).

Each compound was assayed against T1, Ephrin type-B receptor 4 (Homo sapiens) (UniProt P54760). Conditions: at 1 µM.
T1 sequence (whole entry): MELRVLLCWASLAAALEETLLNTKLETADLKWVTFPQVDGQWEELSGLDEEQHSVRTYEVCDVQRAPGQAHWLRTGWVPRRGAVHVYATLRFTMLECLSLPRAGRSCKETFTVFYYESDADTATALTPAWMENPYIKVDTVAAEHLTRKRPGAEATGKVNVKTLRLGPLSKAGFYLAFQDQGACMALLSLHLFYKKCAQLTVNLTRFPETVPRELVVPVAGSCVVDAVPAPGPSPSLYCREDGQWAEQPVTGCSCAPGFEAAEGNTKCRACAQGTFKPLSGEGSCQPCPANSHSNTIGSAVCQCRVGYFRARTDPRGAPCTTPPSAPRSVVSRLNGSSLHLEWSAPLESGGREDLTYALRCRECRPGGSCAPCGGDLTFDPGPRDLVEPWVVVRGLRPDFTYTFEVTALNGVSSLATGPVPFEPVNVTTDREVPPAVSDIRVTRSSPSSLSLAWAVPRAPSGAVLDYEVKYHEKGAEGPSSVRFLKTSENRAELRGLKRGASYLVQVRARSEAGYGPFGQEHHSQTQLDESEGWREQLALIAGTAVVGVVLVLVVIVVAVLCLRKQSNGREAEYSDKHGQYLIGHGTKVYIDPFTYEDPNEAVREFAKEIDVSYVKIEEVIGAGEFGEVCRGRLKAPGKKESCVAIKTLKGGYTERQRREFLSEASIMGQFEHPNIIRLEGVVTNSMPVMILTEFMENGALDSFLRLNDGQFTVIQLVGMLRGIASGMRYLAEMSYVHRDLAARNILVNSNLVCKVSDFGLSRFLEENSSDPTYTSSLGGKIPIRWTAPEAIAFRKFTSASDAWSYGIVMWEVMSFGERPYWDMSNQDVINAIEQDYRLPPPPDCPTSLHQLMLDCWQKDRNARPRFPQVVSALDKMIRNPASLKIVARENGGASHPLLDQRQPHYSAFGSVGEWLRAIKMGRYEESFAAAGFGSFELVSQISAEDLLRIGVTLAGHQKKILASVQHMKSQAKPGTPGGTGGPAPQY

**Q.** For `CC(C)(C)n1nc(Cc2cccc3ccccc23)c2c(N)ncnc21`, which residual activity is on record?
**A.** The residual activity was 3%.

**Q.** `COc1cc2ncnc(Nc3cccc(Cl)c3)c2cc1OC` was tested. Which residual activity did it give?
**A.** The residual activity was 45%.

**Q.** For `O=C1C(Cl)=C(N2C(=O)CCC2=O)C(=O)c2ccccc21`, which residual activity is on record?
**A.** Its residual activity is 93%.

**Q.** Which residual activity does the source give for `O=C1Cc2c([nH]c3ccc(Br)cc23)-c2ccccc2N1` here?
**A.** Its residual activity is 89%.

**Q.** With `Nc1ncnc2c1c(-c1ccc(Oc3ccccc3)cc1)cn2C1CCCC1` as the compound, how does the residual activity read?
**A.** Its residual activity is 99%.

**Q.** Which residual activity does the source give for `COc1ccc(-c2cnc3c(-c4ccsc4)cnn3c2)cc1` here?
**A.** The residual activity was 123%.

**Q.** How did the residual activity turn out when `COc1ccc(COc2ccc(Cc3cnc(N)nc3N)cc2OC)cc1` was run?
**A.** Its residual activity is 99%.

**Q.** Which residual activity does the source give for `CSc1nc(-c2ccc(F)cc2)c(-c2ccnc(NC(C)c3ccccc3)c2)[nH]1` (stereo not given) here?
**A.** Its residual activity is 99%.

**Q.** `O=C(O)/C=C/c1cc(Br)c(Br)c(Br)c1Br` was tested. Which residual activity did it give?
**A.** Its residual activity is 105%.

**Q.** Which residual activity does the source give for `O=C(CCCc1ccc(-c2ccccc2F)cc1)Nc1ccc(O)cc1` here?
**A.** Its residual activity is 93%.

**Q.** `Nc1ncnc2c1cnn2-c1ccccc1` was tested. Which residual activity did it give?
**A.** The residual activity was 95%.

**Q.** `O=C1NC(=O)c2c1c1c3ccccc3[nH]c1n1cncc21` was tested. Which residual activity did it give?
**A.** The residual activity was 82%.

**Q.** `CC(C)[C@H](CO)Nc1nc(Nc2cc(N)cc(Cl)c2)c2ncn(C(C)C)c2n1` was tested. Which residual activity did it give?
**A.** The residual activity was 57%.

**Q.** With `CC(C)c1nn(-c2c(Cl)cccc2Cl)c2nc(Cc3ccc(OCCO)cc3)[nH]c(=O)c12` as the compound, how does the residual activity read?
**A.** Its residual activity is 86%.

**Q.** How did the residual activity turn out when `O=c1cc(N2CCNCC2)oc2c(-c3ccccc3)cccc12` was run?
**A.** The residual activity was 97%.

**Q.** With `CN(C)S(=O)(=O)c1ccc2c(c1)/C(=C/c1cc3c([nH]1)CCCC3)C(=O)N2` as the compound, how does the residual activity read?
**A.** Its residual activity is 70%.

**Q.** How did the residual activity turn out when `Nc1n[nH]c2nc3ccccc3nc12` was run?
**A.** Its residual activity is 97%.

**Q.** `CCN(CC)CCNC(=O)c1c(C)[nH]c(/C=C2\C(=O)Nc3ccc(Cl)cc32)c1C` was tested. Which residual activity did it give?
**A.** Its residual activity is 100%.

**Q.** `CCCC(=O)Oc1ccc2[nH]c(C(=O)c3cc4ccccc4[nH]3)cc2c1` was tested. Which residual activity did it give?
**A.** Its residual activity is 92%.

**Q.** Which residual activity does the source give for `O=c1cc(N2CCOCC2)oc2c1ccc1ccccc12` here?
**A.** The residual activity was 101%.

**Q.** `CCCCc1c(-c2ccc(OC)cc2)[nH]c2nccnc12` was tested. Which residual activity did it give?
**A.** Its residual activity is 78%.

**Q.** `NC(=O)Nc1sc(-c2ccc(F)cc2)cc1C(N)=O` was tested. Which residual activity did it give?
**A.** Its residual activity is 49%.

**Q.** `Nc1ncnc2[nH]nc(Nc3ccc(F)cc3)c12` was tested. Which residual activity did it give?
**A.** Its residual activity is 42%.

**Q.** For `CCCCc1c(-c2ccc(O)cc2)[nH]c2nccnc12`, which residual activity is on record?
**A.** The residual activity was 74%.

**Q.** With `COc1cc2c(cc1OC)-c1n[nH]c(Nc3cccc(F)c3)c1C2` as the compound, how does the residual activity read?
**A.** The residual activity was 77%.

**Q.** For `Cn1sc(=O)n(Cc2ccccc2)c1=O`, which residual activity is on record?
**A.** Its residual activity is 87%.

These compounds were tested against T1, Ephrin type-B receptor 4 (Homo sapiens). Conditions: at 10 µM.

**Q.** With `CC(C)(C)n1nc(Cc2cccc3ccccc23)c2c(N)ncnc21` as the compound, how does the residual activity read?
**A.** Its residual activity is -3%.

**Q.** How did the residual activity turn out when `COc1cc2ncnc(Nc3cccc(Cl)c3)c2cc1OC` was run?
**A.** Its residual activity is 5%.

**Q.** For `O=C1C(Cl)=C(N2C(=O)CCC2=O)C(=O)c2ccccc21`, which residual activity is on record?
**A.** Its residual activity is 81%.

**Q.** Which residual activity does the source give for `O=C1Cc2c([nH]c3ccc(Br)cc23)-c2ccccc2N1` here?
**A.** The residual activity was 71%.

**Q.** `Nc1ncnc2c1c(-c1ccc(Oc3ccccc3)cc1)cn2C1CCCC1` was tested. Which residual activity did it give?
**A.** The residual activity was 89%.

**Q.** Which residual activity does the source give for `COc1ccc(-c2cnc3c(-c4ccsc4)cnn3c2)cc1` here?
**A.** The residual activity was 122%.

**Q.** With `COc1ccc(COc2ccc(Cc3cnc(N)nc3N)cc2OC)cc1` as the compound, how does the residual activity read?
**A.** The residual activity was 113%.

**Q.** With `CSc1nc(-c2ccc(F)cc2)c(-c2ccnc(NC(C)c3ccccc3)c2)[nH]1` (stereo not given) as the compound, how does the residual activity read?
**A.** The residual activity was 88%.

**Q.** For `O=C(O)/C=C/c1cc(Br)c(Br)c(Br)c1Br`, which residual activity is on record?
**A.** Its residual activity is 90%.

**Q.** How did the residual activity turn out when `Nc1ncnc2c1cnn2-c1ccccc1` was run?
**A.** Its residual activity is 102%.

**Q.** With `O=C1NC(=O)c2c1c1c3ccccc3[nH]c1n1cncc21` as the compound, how does the residual activity read?
**A.** Its residual activity is 73%.

**Q.** How did the residual activity turn out when `CC(C)[C@H](CO)Nc1nc(Nc2cc(N)cc(Cl)c2)c2ncn(C(C)C)c2n1` was run?
**A.** The residual activity was 6%.

**Q.** How did the residual activity turn out when `CC(C)c1nn(-c2c(Cl)cccc2Cl)c2nc(Cc3ccc(OCCO)cc3)[nH]c(=O)c12` was run?
**A.** Its residual activity is 76%.

**Q.** `CN(C)S(=O)(=O)c1ccc2c(c1)/C(=C/c1cc3c([nH]1)CCCC3)C(=O)N2` was tested. Which residual activity did it give?
**A.** The residual activity was 69%.

**Q.** How did the residual activity turn out when `Nc1n[nH]c2nc3ccccc3nc12` was run?
**A.** The residual activity was 77%.

**Q.** For `CCN(CC)CCNC(=O)c1c(C)[nH]c(/C=C2\C(=O)Nc3ccc(Cl)cc32)c1C`, which residual activity is on record?
**A.** Its residual activity is 35%.

**Q.** With `CCCC(=O)Oc1ccc2[nH]c(C(=O)c3cc4ccccc4[nH]3)cc2c1` as the compound, how does the residual activity read?
**A.** Its residual activity is 101%.

**Q.** With `O=c1cc(N2CCOCC2)oc2c1ccc1ccccc12` as the compound, how does the residual activity read?
**A.** Its residual activity is 108%.

**Q.** Which residual activity does the source give for `CCCCc1c(-c2ccc(OC)cc2)[nH]c2nccnc12` here?
**A.** The residual activity was 81%.

**Q.** Which residual activity does the source give for `NC(=O)Nc1sc(-c2ccc(F)cc2)cc1C(N)=O` here?
**A.** The residual activity was 6%.

**Q.** Which residual activity does the source give for `Nc1ncnc2[nH]nc(Nc3ccc(F)cc3)c12` here?
**A.** Its residual activity is 6%.

**Q.** Which residual activity does the source give for `CCCCc1c(-c2ccc(O)cc2)[nH]c2nccnc12` here?
**A.** Its residual activity is 16%.

**Q.** With `COc1cc2c(cc1OC)-c1n[nH]c(Nc3cccc(F)c3)c1C2` as the compound, how does the residual activity read?
**A.** Its residual activity is 35%.

**Q.** Which residual activity does the source give for `Cn1sc(=O)n(Cc2ccccc2)c1=O` here?
**A.** Its residual activity is 80%.
